# Screening results: PubChem, several laboratories
# CSC inhib: cancer stem cell inhibition | inhibition, % at 7.5 µM | cancer stem cell-like cells viability, luminescence | hit rate 1.1% among 300,000 | AID 2717; in the data active = inhibition above about 75%; tested in HMLE shEcad cells
# 697 NFkB inh: lowers PMA/ionomycin-induced NF-kB signal in 697 B cells; 697 B-cell NF-kB luciferase reporter, 16 h; inhibition, % at 4 µM; hit rate 0.33% among 330,000; in the data active = inhibition above about 35%
# Beta cell apopt: beta cell apoptosis inhibition; protection from apoptosis, % (no concentration beside the values); INS-1E cytokine-induced death, ATP luminescence, 48 h; percent of positive-control rescue, neutral wells zero; AID 435005; hit rate 0.8% among 300,000;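 active = Every replicate reaches about 75%, or at least half do and their mean reaches it too, limit read from the data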;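 note: 0% = cytokine-treated negative control wells and 100% = positive control rescue; higher means more ATP so stronger rescue from cytokine killing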
# Gli-Sufu antag: blocks Gli-Sufu signaling in a luciferase reporter; Sufu-KO-LIGHT fibroblasts, Gli luciferase reporter luminescence; inhibition, % at 5 µM; hit rate 0.74% among 340,000; AID 588413;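 active = inhibition above about 55%, limit read from the data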;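 note: 0% = DMSO-treated cells and 100% = wells with medium but no cells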
# Mdm2-MdmX inh: disrupts the human Mdm2-MdmX interaction | O15151+Q00987 | SaOS-2 split-luciferase Mdm2/MdmX complementation, luminescence | inhibition, % at 8 µM | hit rate 3% among 330,000 | AID 485346;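 active = inhibition of at least 50% at 8 µM in the primary screen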
# Jurkat NFkB inh: inhibitors of the PMA/ionomycin-induced NF-kB reporter in Jurkat cells; hit rate 0.53% among 330,000; inhibition, % at 4 µM; PMA/ionomycin-induced NF-kB luciferase reporter, luminescence; in the data active = inhibition above about 50%
# Mdm2-MdmX conf: confirmation of human Mdm2/MdmX interaction inhibitors | inhibition, % at 8 µM | AID 489028 | Mdm2-MdmX binding, luminescent assay | hit rate 55% among 10,000 | shares compounds with Mdm2-MdmX inh; in the data active = inhibition above about 40%
# Full FLuc ctr: inhibits full-length luciferase, flagging false Mdm2/MdmX hits; inhibition, % at 8 µM; hit rate 77% among 6,200; SaOS-2 full-length luciferase counterscreen, luminescence; shares compounds with Mdm2-MdmX inh;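 active = mean inhibition at 8 µM reaching about 37%, which flags the compound as non-specific, limit read from the data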;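 note: p53-null SaOS-2 cells with luciferase driven by a doxycycline-inducible promoter; compound on cells about two nights before reading with doxycycline added after day one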
# * = called active by the depositor; ? = inconclusive; nt = no result shown. An excerpt weighted towards active compounds, which were near 4.5% of everything screened.
SMILES,CSC inhib,697 NFkB inh,Beta cell apopt,Gli-Sufu antag,Mdm2-MdmX inh,Jurkat NFkB inh,Mdm2-MdmX conf,others
N=c1c(C(=O)NCCc2ccccc2)cc2c(=O)n3ccccc3nc2n1CC1CCCO1 (stereo not given),2,-31,nt,25,11,46,nt,
COc1cc(Nc2nc(-c3ccccc3)c3cc(C)ccc3n2)cc(OC)c1OC,?,7,7,18,56*,7,24,
COc1ccc(CCC(=O)Nc2cccc(S(=O)(=O)N3CCCCCC3)c2)cc1OC,4,-9,-3,0,22,-4,nt,
Cc1ccc2nsnc2c1NC(=O)Cc1ccc(Cl)cc1,-11,4,-2,3,-15,-15,nt,
CCC1(c2ccc(F)cc2)NC(=O)N(CC(=O)N2c3ccccc3CC2C)C1=O (stereo not given),6,-15,-4,5,4,0,nt,
COCCC(=O)NC1CCCc2c1cnn2-c1cccc(C)c1C (stereo not given),-4,-6,1,29,2,5,nt,
Cc1ccc(NC(=O)C2CCN(S(=O)(=O)c3ccc4c(c3)NC(=O)C(C)S4)CC2)cc1Cl (stereo not given),32,-8,107*,60*,61*,21,9,
Cc1cccn2c(=O)c(/C=C(\C#N)C(=O)NCc3ccccc3)c(N3CCC(C(N)=O)CC3)nc12,-15,5,-1,4,64*,0,1,
Cc1ccccc1CC(=O)N1CCCC(CNC(=O)c2ccc(F)cc2)C1 (stereo not given),-5,21,-2,10,6,6,nt,
CCN(C(=O)COC(=O)c1ccccc1NCCO)c1cccc2ccccc12,3,-27,-9,-3,13,-15,nt,
Cc1ccccc1NC(=O)Nc1nnc(Cc2ccc([N+](=O)[O-])cc2)s1,nt,3,6,-7,67*,-7,10,
CN(C)C(=O)c1ccccc1NC(=O)Cc1cccc2ccccc12,-16,11,-4,40,29,-3,nt,
COc1ccc(Oc2nc(-c3ccccn3)ncc2OC)cc1,-11,11,3,-2,16,5,nt,
CC(=O)N1c2ccc(S(=O)(=O)N3CCCCC3)cc2CC1C (stereo not given),-1,-15,2,-13,16,-16,nt,
Cc1coc2c1C(=O)C(=O)c1c-2ccc2c(C)cccc12,15,-12,0,-16,65*,0,14,
O=C(NC(=S)Nc1ccccn1)c1cccc([N+](=O)[O-])c1,12,-58,0,-41,-74,-29,nt,
COc1cccc(/C=N/NC(=O)CNC(=O)/C=C\c2ccccc2)c1O,23,-14,10,7,35,6,nt,
COc1cc(/C=C/C(=O)c2ccc3c(c2)OCCO3)cc(Br)c1OCC(=O)N(C)C,nt,-47,-13,7,95*,47,79*,Full FLuc ctr=56*
Cc1ccc(C(=O)N2N=C(c3ccc(Br)cc3)CC2c2ccccc2O)cc1 (stereo not given),112*,-12,78*,25,75*,-15,2,
O=C(C1CCCN(c2ncnc3c2nc2n3CCCCC2)C1)N1CCN(c2cccc(Cl)c2)CC1 (stereo not given),45,-42,13,27,57*,-4,9,
CC(=O)Nc1ccc(-n2c(=O)c3ccccc3c3ccccc3c2=O)cc1,-7,-25,12,-10,-12,-3,nt,
CC(Oc1ccccc1)C(=O)Nc1nc(-c2ccccn2)cs1 (stereo not given),nt,-38,nt,4,74*,4,75*,Full FLuc ctr=43*
CNC(=O)COc1ccc(-c2nn(C)c(=O)c3ccccc23)cc1,-8,6,-4,10,28,7,nt,
Cc1nn(-c2ccccc2Cl)c2sc(C(=O)Nc3nnc(C4CC4)s3)cc12,10,1,5,-3,74*,-4,7,
